The list is not random: actives were taken first. Their share in the collection is about 1.3%.
IL2 activator: qHTS of IL-2 Activators; IL-2 activation reporter assay, cell-based qHTS; stimulated with anti-CD3/CD4/CD28 beads; in transgenic mouse T cells; activation, % (series mostly up to about 46 µM); actives 0.065% (n = 360,000); in the data active = activation above about 50%; inconclusive = mostly about 30% to 49%
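Unstimulated transgenic mouse T cells, 750 per well, received compound and, after 60 minutes, anti-CD3/anti-CD4 bead plus anti-CD28 stimulation. EGFP and DsRed were quantified after 18 hours.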
BRCA1 expr up: qHTS Assay to Identify Small Molecule Activators of BRCA1 Expression | MCF7-BRCA1-FFLuc reporter, luminescence, 48 h; response scale: scaled: vehicle 0%, 10 µM genistein 100% | Potency, µM (series often up to 46.1 µM), most hits filed as activators | actives 1.1% (n = 380,000); note: nearly all actives have a fitted effect of over 80% in size
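MCF7-BRCA1-FFLuc, 2000 cells/well; 2 h attach, 37 °C/5% CO2; compound 48 h; luciferase substrate 15 min; luminescence end-point. Norm. to genistein 10 microM max activation and DMSO; concentration-response curves fitted.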
p53 reactivation: qHTS assay for re-activators of p53 using a Luc reporter; Potency, µM (series often up to 92.2 µM), most hits filed as activators; H1299 p53-A138V BP100-luciferase reporter, luminescence, 24 h; actives 0.063% (n = 320,000); note: nearly all actives have a fitted effect of over 45% in size
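p53-null H1299 cells stably carrying temperature-sensitive p53-A138V and a BP100-luciferase reporter were pinned with compounds (4-point, 1:5 series) and held 24 hrs at 37 deg C. Luminescence was read 10 min after detection reagent.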
Mito fusion act: qHTS Assay for Small Molecule Inhibitors of Mitochondrial Division or Activators of Mitochondrial Fusion. S. cerevisiae fusion-defective mutant growth rescue, CellTiterGlo 48 h. Potency, µM (titrated, usually from 46.1 µM), usual class: activators. actives 0.23% (n = 320,000); note: nearly all actives have a fitted effect of over 45% in size
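Luminescent cell viability in 1536-well qHTS format served as the measure of rescued growth in ts fusion-mutant S. cerevisiae cultured on non-fermentable YPEG for 48 hours at 37C.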
TCR act: Activators of T cell receptors: qHTS campaign | primary human leukocytes, anti-CD3, IL-2 HTRF, 48 h | Potency, µM (titrated, usually from 9.22 µM), most hits filed as activators | 330,000 tested, under 10 active | AID 504894, 2011
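Using a-CD3 beads without co-stimulation, primary human leukocytes were exposed to compounds for 48 hr. An HTRF IL-2 kit measured the cytokine, with europium-to-d2 energy transfer producing emission at 665nm upon 320nm excitation.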
Large screens that a line does not name were inactive. Unless noted, calls come from the whole dose curve; as a rule, active = well fitted curve in the direction sought with a large enough effect; inconclusive = small, poorly fitted or top-dose-only effect, or another doubt; inactive = no such curve, though single readings can be large; an effect the other way counts as inactive or inconclusive.

CC1CCN(C(=O)c2cc3ccccc3o2)CC1	BRCA1 expr up 11.2µM, p53 reactivation inconclusive
CCOc1ccc(NC(=O)CSc2nnc3c(n2)[nH]c2ccc(S(=O)(=O)N4CCCCC4)cc23)cc1	none (no result: IL2 activator, p53 reactivation, Mito fusion act, TCR act)
O=c1oc2cc(O)ccc2cc1-c1ccccc1	BRCA1 expr up 10µM, p53 reactivation inconclusive
C/C(=C\c1ccccc1)C(=O)Nc1ccc(Cl)cn1	BRCA1 expr up 7.94µM
O=C(NCCC1=CCCCC1)c1ccc([N+](=O)[O-])cc1	BRCA1 expr up inconclusive, p53 reactivation inconclusive
O=C(c1cc2ccccc2o1)N1CCCCCC1	BRCA1 expr up 8.91µM, p53 reactivation inconclusive
COc1cc(OC)cc(N2C(=O)N(Cc3ccc(C(C)(C)C)cc3)c3ccccc3S2(=O)=O)c1	none (no result: IL2 activator, p53 reactivation, Mito fusion act, TCR act)
CCSc1nnc(NC(=O)c2csc(C)c2)s1	BRCA1 expr up 5.01µM, p53 reactivation inconclusive
Cc1ccc(-c2csc3nc(-c4ccncc4)[nH]c(=O)c23)cc1	none
Cc1ccccc1-n1c(C)cc(/C=C(\C#N)C(=O)NCC2CCCO2)c1C (stereo not given)	BRCA1 expr up 14.1µM, p53 reactivation inconclusive
O=C(NCCOc1ccccc1Cl)c1cc(F)c(F)cc1Cl	BRCA1 expr up 7.08µM, p53 reactivation inconclusive
CNc1cccc(-c2ccc(C(C)=O)s2)n1	BRCA1 expr up 6.31µM (no result: p53 reactivation, Mito fusion act, TCR act)
N#Cc1cccc(-c2csc(C(O)c3ccc(F)cc3)n2)c1 (stereo not given)	BRCA1 expr up 7.94µM (no result: p53 reactivation, Mito fusion act, TCR act)
Cc1ccc(S(=O)(=O)N2CCN(c3nc(-c4cccs4)nc(C)c3C)CC2)cc1	none (no result: IL2 activator, p53 reactivation, Mito fusion act, TCR act)
CC(C)(C)C(=O)Oc1ccc2cc(-c3ccc4ccccc4n3)c(=O)oc2c1	BRCA1 expr up 14.1µM, p53 reactivation inconclusive
OC[C@@H]1CCC[C@@H](n2cnc3c(=S)nc[nH]c32)O1	none (no result: IL2 activator, p53 reactivation, Mito fusion act, TCR act)
CCc1ccc(CNC(=O)CSc2cc(=O)n(C)c3ccc(Cl)cc23)cc1	none (no result: IL2 activator, p53 reactivation, Mito fusion act, TCR act)
CC(C)(C)c1ccc(C(=O)CS(=O)(=O)c2ccccc2)cc1	BRCA1 expr up 3.98µM
Cc1cc(C(=O)NCCC2=CCCCC2)ccc1[N+](=O)[O-]	BRCA1 expr up 5.01µM, Mito fusion act inconclusive
C=C1C=C(C)n2ncc(C(=O)Nc3ccc(NC(C)=O)c(Cl)c3)c2N1	none (no result: IL2 activator, p53 reactivation, Mito fusion act, TCR act)
Cc1ccc(/C=C(\C#N)C(=O)NCC2CCCO2)o1 (stereo not given)	p53 reactivation inconclusive
O=C(Cc1ccccc1)NCCC1=CCCCC1	none
CCn1c(C)nc2cc(C(=O)NNC(=S)Nc3ccc(F)cc3)ccc21	BRCA1 expr up 10µM
O=C1CCCC2=C1C(c1ccc(Cl)cc1)N=C(Nc1nc3ccccc3o1)N2 (stereo not given)	none (no result: IL2 activator, p53 reactivation, Mito fusion act, TCR act)
COc1ccc(/C=N/N=C2/SCC(=O)N2Cc2ccccc2)cc1	BRCA1 expr up 5.62µM
O=C(CN1C(=O)COc2ccc(S(=O)(=O)Nc3ccccc3)cc21)NCc1ccccc1Cl	none (no result: IL2 activator, p53 reactivation, Mito fusion act, TCR act)
COc1ccc(CN2C(=O)CS/C2=N/N=C/c2ccccc2)cc1	BRCA1 expr up 3.98µM, p53 reactivation inconclusive
COn1c(-c2ccc(Cl)cc2)nc2ncccc21	BRCA1 expr up 7.08µM
CC(=O)Oc1ccc(-c2cc3ccccc3oc2=O)cc1	BRCA1 expr up 12.6µM (no result: p53 reactivation, Mito fusion act)
Cc1ccc(OCCn2cnc3ccccc3c2=O)c([N+](=O)[O-])c1	BRCA1 expr up 4.47µM
Cc1ccc(S(=O)(=O)N(C)CCCN(C)c2nc(-c3cccs3)nc3ccccc23)cc1	none (no result: IL2 activator, p53 reactivation, Mito fusion act, TCR act)
Cc1ccc(-c2nc3ncccc3n2O)cc1	none
COc1ccc(-c2cn3cccnc3n2)cc1NC(=O)Nc1cc(C)ccc1C	none (no result: IL2 activator, BRCA1 expr up, p53 reactivation, TCR act)
COc1cc(SC)ccc1C(=O)NCCOc1ccc(F)cc1	BRCA1 expr up 10µM, p53 reactivation inconclusive, Mito fusion act inconclusive
O=C(c1cc2ccccc2o1)N1CCCC1	none
O=C(CCCc1ccccc1)NCCC1=CCCCC1	BRCA1 expr up 3.16µM
CCc1nnc(NC(=O)c2ccccc2NC(=O)C2CCN(C(=O)c3ccco3)CC2)s1	none (no result: IL2 activator, p53 reactivation, Mito fusion act, TCR act)
CCn1c(C)nc2cc(C(=O)NNC(=S)Nc3ccc(Cl)cc3)ccc21	none
O=C(CCNC(=O)c1ccc([N+](=O)[O-])cc1)NCCC1=CCCCC1	none
CCn1c(C)nc2cc(C(=O)NNC(=S)Nc3ccccc3Cl)ccc21	BRCA1 expr up 3.98µM, p53 reactivation inconclusive
Cc1ccc2nc(-c3ccncc3)[nH]c2c1	BRCA1 expr up 2.82µM
CCSc1nnc(NC(=O)c2cccc3ccccc23)s1	none
CC1=C(C(=O)OCc2ccccc2)C(/C=C/c2ccccc2)NC(=S)N1 (stereo not given)	Mito fusion act 15.8µM
CCN(CC)c1ccc(-c2nnc(SCC(=O)NCc3ccco3)n2CC)cc1	none (no result: IL2 activator, p53 reactivation, Mito fusion act, TCR act)
Cc1cc(OCCn2cnc3ccccc3c2=O)ccc1[N+](=O)[O-]	none
O=C(CCc1ccccc1)NCCC1=CCCCC1	BRCA1 expr up 11.2µM, p53 reactivation inconclusive
CCN(CCN(C)Cl)/[N+]([O-])=N/Oc1ccc([N+](=O)[O-])cc1[N+](=O)[O-]	none (no result: IL2 activator, p53 reactivation, Mito fusion act, TCR act)
O=C(CCNC(=O)c1ccc(Cl)cc1)NCCC1=CCCCC1	BRCA1 expr up 7.94µM
COc1cccc(C(O)c2nc(-c3cccc(C#N)c3)cs2)c1 (stereo not given)	none (no result: p53 reactivation, Mito fusion act, TCR act)
Cc1cccc2c(=O)[nH]c3c(-c4nc(-c5ccc(Cl)cc5)cs4)c(O)cn3c12	none (no result: IL2 activator, p53 reactivation, Mito fusion act, TCR act)
Cn1cc(Cl)c(C(=O)OCC(=O)Nc2nc(-c3ccc(Br)cc3)cs2)n1	BRCA1 expr up 11.2µM
O=c1oc2cc(O)ccc2cc1-c1nc2c(s1)CCc1ccccc1-2	IL2 activator 50.3
Nc1ccc(-c2nc3ncccc3o2)c(O)c1	BRCA1 expr up 5.01µM

Screening results from PubChem.
